Here are results for 69 sequences from PubChem BioAssay AID1508600 (Functional Genomics Laboratory (NCATS/FGL), 2020).

Hit rate of the full screen: of about 53,000 sequences, about 3,700 (7%) were called active.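 The calls were made as follows: active = gene knockdowns whose robust z-score for IL-1 alpha signal is at least 2 or at most -2, so actives lie on both sides; inactive = the rest.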 Many of the other results were omitted from the sample, so actives are more common in it than they were.

The nature of the experiment: Components of the Cytosolic LPS Sensing Pathway: Gene Identification via Genome-wide siRNA Screen.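 Also: robust z of the log signal after scaling to non-targeting control siRNA wells of the plate.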 The following applies: RAW264.7 macrophages, IL-1a HTRF, actives lie on both sides, screened at 100 nM (by protocol), cells primed 5 h with Pam3CSK4 first. A digest of the protocol:
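Cells (RAW264.7, 1×10^4 per well) were transfected with siRNA at 100 nM and cultured 48h at 37 degrees C. Pam3CSK4 was added for 5 hours; LipidA transfection followed for 24 hour. IL-1a was then measured by HTRF.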
For orientation: Time-resolved FRET reads energy transfer from a long-lived donor to a nearby acceptor.
With GGUUACUAGAAAAGUGUUGTT against Olfr1489, the z-score was 1.41 (inactive).
Then GGGACAAUGAAUGUGAUCUTT against Adam39, with -2.81 (active); and GGUGUGUUUUGUAUUGAUUTT against Olfr843, with 0.482 (inactive).
Consider GGGCUAAGUACCAAACUCATT against Ly6e, for which the z-score was -1.71 (inactive).
To GGGAACAAAAACAUAAAAGTT against Otub2 belongs -1.17 (inactive); to GGAAGACGAAGAGUUUGGATT against Aqp5, 2.37 (active); to CCGGAUGUGCCUUGUCUACTT against Ckap5, -1.58 (inactive).
Then GGAGAAUGGCCACGUAAAATT against Marcks, with 0.294 (inactive); and GAUUUUCCUGCUCACAAUGTT against Olfr1269, with 1.03 (inactive).
With GGAGGGAAUAUGCAAAUAGTT against Ftdc2, the z-score is 2.36 (active).
In the case of GGUAUAUGGUGGGAACUUUTT against Bnipl, the z-score is 2.04 (active).
CCGCAGUUGUCUUUCAAGATT against Dcaf1: the z-score is 0.724 (inactive).
To CGAGAUGUUUAUUCAACAUTT against Tcf23 belongs -0.431 (inactive); to CGAUUUGCCUUAUUUUUCATT against Litaf, 1.23 (inactive); to GCCCAGUACUCCGCUUACATT against Bhlhe23, -2.03 (active).
Consider GCAAAUCCCAGCUCAAUGUTT against Zfp810, for which the z-score is -1.65 (inactive).
To GGAGUCAACUUGUGAGGGUTT against Lrp8 belongs -0.48 (inactive); to CCAAAUGUAACUGGUGUAATT against Aif1l, -0.69 (inactive); to GCGAUUGAAGUCUCAGGGATT against Nrde2, -1.03 (inactive).
To GGACUUUACAAUAAAACAGTT against Dkk4 belongs -2.2 (active); to GGAACAACGGAAAAGCGAGTT against Ankrd1, 1.25 (inactive).
To CCUAUGUAUCUCAUCGCUGTT against Sox11 belongs 0.819 (inactive).
Take CCUCUUUGGGACUAUAGACTT against Olfr1357: the z-score was -0.378 (inactive).
To GGUCAUGAAAAAUGACAGCTT against Klra2 belongs 0.126 (inactive); to GGGUUAAGCGCAAGUGUAATT against Degs2, 0.331 (inactive).
Then GCAAAACUUGGAACGAUUUTT against Ddx1, with 0.153 (inactive); and GGAGAAACUGGACAACCUGTT against Eno2, with 4.12 (active).
Regarding GGUGCUGUGUGAGCUUUCATT against Zfp85os, the z-score was -1.47 (inactive).
To GGAAUUGGGUAGUACAAAATT against Irak1 belongs 0.282 (inactive); to GUCUUCCCUCAUCCUUUGATT against Cox8a, 0.902 (inactive).
Then GCGAUUACUACUUGAAACUTT against Fa2h, with -0.384 (inactive); and CCGUCACUUUUAACCAUGUTT against Speg, with 4.19 (active); and GGGUUGAUUAAAGUUUAACTT against Gsx2, with 1.4 (inactive).
Turning to CGGUACAAGCUAGACCUCATT against Mettl26, the z-score was 0.493 (inactive).
Consider GCCACGAAAAGAAGAGAAUTT against Vpreb2, for which the z-score was 1.08 (inactive).
Then GGCCUAUAUUGAUGAUUUUTT against 4930503L19Rik, with 2.31 (active).
To CCAUACAAGUAUCCGAACUTT against 1700102P08Rik belongs 1.03 (inactive).
To GGGAACCAGUACAAUUACATT against Glt8d1 belongs -0.755 (inactive); to GUUUCUUCCAAACUCCAUCTT against Olfr487, 0.622 (inactive); to GCCGAGCUCAAUGUGGGUATT against Bsn, 1.11 (inactive).
As for GGGAAAUUAUUACCAAAAGTT against N4bp1, the z-score is -0.83 (inactive).
To GCUUAUUGAACUAUUGUUGTT against Trpc4 belongs 3.72 (active); to GGACAUUCCUGAACAUAAUTT against Pcdha3, -1.17 (inactive).
Then GGUCAACAAGCAUGCAUUUTT against Wars, with -1.65 (inactive).
To GGCGAUAGACGAGUAUCAGTT against Aida belongs 0.41 (inactive); to GGACAACAAGAUCAGGACCTT against Akap4, 0.535 (inactive).
As to GGAAGACAACAACCUAGAATT against Rpn1, the z-score is -0.894 (inactive).
Then GGACUUAAAAGAGGAGAUCTT against 4933434E20Rik, with 3.73 (active); and GGCGUGAACCAAACAGACUTT against Calcrl, with -0.604 (inactive); and CCUUAAACUUGGCCGAGGUTT against Trmt112, with 0.748 (inactive).
To GCGAGCUAAUGUCACAUUCTT against Il17ra belongs 3.74 (active); to GGUUUUUAAGGGAAGGCCCTT against Ntmt1, 0.284 (inactive).
Then GGCAGCUGAUCAGAAAUCATT against Gabrg3, with -1.13 (inactive); and GGUACAAAUGCAUUGAGAGTT against Fcamr, with -1.3 (inactive); and GGGUGUUUGGAGAUUGUGUTT against Heatr3, with -2.93 (active).
In the case of GGAGUGUUACUAGAUGUCCTT against Spns3, the z-score was 0.394 (inactive).
To CCUGGUAAAAGACUGGGCUTT against Dnal1 belongs 1.76 (inactive).
Turning to CCUAAUUUGAUCCUUCGAATT against Zfp672, the z-score was -0.947 (inactive).
As for GGUCUGUGGAUUUAAACUUTT against Sestd1, the z-score is 0.931 (inactive).
Consider GCAUAAGGACCCUUUGUCATT against Rasl10b, for which the z-score was -1.27 (inactive).
To GGCACUGAUAAGAAGUACCTT against Dnah1 belongs 0.772 (inactive); to GGAACUUAAGAACUUUCUATT against Calb1, 2.3 (active); to GGGUACCUACAUAGACAAGTT against Rps11, 0.0651 (inactive).
Then “GGGCAAGUUUUUUUUUCUUTT against Sf3a2”, with 0.586 (inactive).
Then GGACAAAUUUCUUUUCCUUTT against Atp10a, with -0.448 (inactive).
Take GCUGGAAGCAUUUGUUUUUTT against Uap1: the z-score is 2.19 (active).
Turning to GCGACAUCACAAGAAUCGATT against Fancd2, the z-score was -0.979 (inactive).
To GGCGGAGUUCUCAAGACUUTT against Nudt18 belongs 3.55 (active); to GCUCUAUUUGACCACCUCATT against Gdpd1, -0.898 (inactive).
